Laboratory results: the supplement of paper PMC10981050
Where “and” joins values, the source holds several entries; their conditions need not be identical. Equal entries are not always repeated. Structures can show the parent of a compound that is named as a salt.

Experiments:
Assay in all cases: cell viability relative to vehicle control; higher = less cytotoxic
Conditions in all cases: 10 µM
[1] = tested on: K562
Method in brief: (§1)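 Mutant clones made by CRISPR editing and their isogenic wild-type counterparts, from four leukaemia lines, were exposed to a single 10 µM dose of each library compound for 48 h. The supernatant was then removed and CellTiter-Glo luminescence was read. Viability was reported as percent of the on-plate vehicle control.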

[2] = tested on: MARIMO
Method in brief: as §1

[3] = tested on: MOLM14
Method in brief: as §1

[4] = tested on: OCI-AML2
Method in brief: as §1

Compound | cell viability ([1]; SRSF2 genotype: SRSF2 P95H/wt) | cell viability ([1]; SRSF2 genotype: SRSF2 wt/wt) [%] | cell viability ([2]; SRSF2 genotype: SRSF2 P95H/wt) [%] | cell viability ([2]; SRSF2 genotype: SRSF2 wt/wt) [%] | cell viability ([3]; SRSF2 genotype: SRSF2 P95H/wt) [%] | cell viability ([3]; SRSF2 genotype: SRSF2 wt/wt) [%] | cell viability ([4]; SRSF2 genotype: P95H/wt) [%] | cell viability ([4]; SRSF2 genotype: wt/wt) [%]
CO/N=C(\C(=O)N[C@@H]1C(=O)N2C(C(=O)[O-])=C(C[n+]3cccc4c3CCCC4)CS[C@H]12)c1csc(N)n1 [Cefquinome sulfate] | 103% and 99.9% | 91 | 87.5 | 100 | 86.3 | 95.5 | 93.9 | 91.6
CCCCNc1ccc(C(=O)OCCN(C)C)cc1 [Tetracaine hydrochloride (Pontocaine)] | 99.3% and 87.2% | 90.7 | 93.4 | 105 | 92.2 | 96.2 | 94 | 98.4
O=C1c2c(O)cc(O)cc2OC(c2ccc(O)c(O)c2)C1O (stereo not given) [Taxifolin (Dihydroquercetin)] | 97.9% and 94.4% | 91.6 | 91.9 | 96.5 | 100 | 101 | 93.5 | 96
COCCNC(=O)Nc1ccc2nc(-c3cccs3)c(-c3cccs3)nc2c1 [ACSS2 inhibitor] | 82.9% and 79.4% | 84.3 | 85.1 | 97.7 | 89.1 | 94.8 | 91.5 | 95.1
CCc1cc(Nc2nccc(-c3c(-c4ccc(OC)c(C(=O)Nc5c(F)cccc5F)c4)nc4ccccn34)n2)c(OC)cc1N1CCC(N2CCN(S(C)(=O)=O)CC2)CC1 | 88.6% and 96.3% | 97.3 | 106 | 108 | 105 | 100 | 93.9 | 98.7
CCCC(=O)O[C@]1(C(=O)COC(C)=O)CC[C@H]2[C@@H]3C[C@H](F)C4=CC(=O)C=C[C@]4(C)[C@@]3(F)[C@@H](O)C[C@@]21C [Difluprednate] | 96.9% and 99% | 99.4 | 102 | 100 | 91.2 | 92.1 | 109 | 107
CCCc1nc(C(C)(C)O)c(C(=O)OCc2oc(=O)oc2C)n1Cc1ccc(-c2ccccc2-c2nnn[nH]2)cc1 [Olmesartan medoxomil (Benicar)] | 105% and 103% | 106 | 109 | 111 | 97.2 | 104 | 104 | 106
Cc1ncc([N+](=O)[O-])n1C [Dimetridazole] | 106% and 99.5% | 105 | 109 | 106 | 99.1 | 103 | 105 | 109
COc1ccc(CCc2nc3cc(-c4c(C)noc4C)ccc3n2C[C@H](C)N2CCOCC2)cc1Cl | 80.9% and 86.9% | 73.8 | 76.9 | 70.5 | 47.4 | 42.5 | 45.7 | 60.6
OC[C@H]1O[C@@H](Oc2cc3c(O)cc(O)cc3[o+]c2-c2ccc(O)c(O)c2)[C@H](O)[C@@H](O)[C@@H]1O [Cyanidin-3-O-glucoside chloride] | 93.5% and 89% | 87.1 | 91.6 | 92.6 | 90.4 | 91.1 | 83 | 86.2
